Records with an inconclusive call do not appear. Entries that show only a call come without a potency. The source made the active and inactive calls. The call rests on the fitted dose curve; in most records, active means well fitted inhibition curve with a large enough effect; inconclusive means small, poorly fitted or top-dose-only effect; inactive means flat fitted curve, though single readings scatter.
Assay: CHOP2 Reporter Counterscreen Assay for Inhibitors of Ubiquitin-specific Protease USP2a;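 further: activated enterokinase alone at 50 pM in a cell-free format rather than USP2a or CHOP2; nearly all actives have a fitted effect of over 55% in size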
Method in brief: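 Cell-free counterscreen with pre-activated enterokinase alone (50 pM final) in 20mM Tris-HCl pH 8.0, 2mM CaCl2, 2mM beta-mercaptoethanol, 0.05% CHAPS; compound preincubation 30 min RT, reporter substrate 25nM final, fluorescence read after 10 min (Ex 485/Em 531).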
Potency means the concentration at half of the fitted maximal effect.

**Q.** Which Potency does the source give for `O=C(COc1ccccc1)NCc1nnc(SCC(=O)Nc2nccs2)n1-c1ccccc1` here?
**A.** inactive

**Q.** With `CC(=O)Nc1ccc(NC(=O)[C@@H](NC(=O)c2cccc(C)c2)C(C)C)cc1` as the compound, how does the Potency read?
**A.** inactive

**Q.** For `Cc1ccc(SCC(=O)NCC(C)C)cc1`, which Potency is on record?
**A.** inactive

**Q.** With `O=C(Nc1nnc(-c2cccs2)o1)c1cccc(Oc2ccccc2)c1` as the compound, how does the Potency read?
**A.** inactive

**Q.** With `Cn1c(C(=O)NCCN2CCOCC2)cc2c(=O)n(C)c3ccccc3c21` as the compound, how does the Potency read?
**A.** inactive

**Q.** With `CC1CCCCN1CCNC(=O)CC1Oc2ccccc2NC1=O` (stereo not given) as the compound, how does the Potency read?
**A.** inactive

**Q.** With `O=C(NN1C(=O)/C(=C/C=C/c2ccco2)SC1=S)c1ccncc1` as the compound, how does the Potency read?
**A.** 2.51 µM (active)

**Q.** With `COc1ccc2[nH]c(=O)c(CN(Cc3ccco3)Cc3nnnn3Cc3ccccc3)cc2c1` as the compound, how does the Potency read?
**A.** inactive

**Q.** With `Cc1c(C(=O)NCc2c(F)cc(F)cc2F)oc2ccc(S(=O)(=O)N3CCOCC3)cc12` as the compound, how does the Potency read?
**A.** inactive

**Q.** Which Potency does the source give for `CC(NC(=O)COc1ccccc1-c1ccccc1)c1ccccc1` (stereo not given) here?
**A.** inactive

**Q.** Which Potency does the source give for `CCC(C)NC(=O)CSC1=Nc2ccccc2C2=NC(c3ccccc3)C(=O)N12` (stereo not given) here?
**A.** inactive

**Q.** Which Potency does the source give for `N=C1C(c2nc3ccccc3c(=O)[nH]2)=C(O)CN1CCc1ccccc1` here?
**A.** inactive

**Q.** With `Cc1ccc(O)c(CC(C)C)n1` as the compound, how does the Potency read?
**A.** inactive

**Q.** For `O=C(c1ccccc1)N1CCN(C2C3CC4CC(C3)CC2C4)CC1` (stereo not given), which Potency is on record?
**A.** inactive

**Q.** For `CCCOc1ccc(N2C(=O)CC(NCCc3ccc(S(N)(=O)=O)cc3)C2=O)cc1` (stereo not given), which Potency is on record?
**A.** inactive

**Q.** For `Cc1cc(C(=O)Nc2ccccc2N2CCOCC2)c2ccccc2n1`, which Potency is on record?
**A.** inactive

**Q.** With `CCn1c(COc2ccc(C)cc2)nnc1SCC(=O)Nc1ccc2c(c1)OCCO2` as the compound, how does the Potency read?
**A.** inactive

**Q.** Which Potency does the source give for `O=C(NC(=S)N1CCCc2ccccc21)c1ccc([N+](=O)[O-])cc1` here?
**A.** inactive

**Q.** For `C=CC[C@H](CC(=O)N[C@H](CO)Cc1ccccc1)C(=O)N[C@H](COC(=O)[C@@H](CC=C)CC(=O)OC(C)(C)C)Cc1c[nH]c2ccccc12`, which Potency is on record?
**A.** inactive

**Q.** For `CC1Cc2ccccc2N1C(=O)Cn1c(=O)oc2cc(S(=O)(=O)NC3CCCC3)ccc21` (stereo not given), which Potency is on record?
**A.** inactive

**Q.** With `CC(=O)Nc1cc[n+](CC(=O)c2ccc(Cl)cc2)cc1` as the compound, how does the Potency read?
**A.** inactive

**Q.** For `CCn1c2ccccc2c2nc3ccccc3nc21`, which Potency is on record?
**A.** inactive

**Q.** Which Potency does the source give for `CCn1nnnc1SCC(=O)Nc1cccc(C)n1` here?
**A.** inactive

**Q.** Which Potency does the source give for `CCCCC1CCC(C(=O)Nc2ccc(S(=O)(=O)Nc3nccs3)cc2)CC1` (stereo not given) here?
**A.** inactive

**Q.** Which Potency does the source give for `COc1ccccc1-n1c(SCC(=O)Nc2ccc(C)cc2)nc(O)cc1=O` here?
**A.** inactive

**Q.** For `O=C(OCc1nc2ccccc2[n+]([O-])c1C(=O)c1ccccc1)c1cccs1`, which Potency is on record?
**A.** inactive

**Q.** For `O=C(COC(=O)c1ccc(F)c(S(=O)(=O)N2CCOCC2)c1)c1ccccc1`, which Potency is on record?
**A.** inactive

**Q.** Which Potency does the source give for `CCOC(=O)N1CCN(C(=O)CN(c2ccc(Oc3ccccc3)cc2)S(C)(=O)=O)CC1` here?
**A.** inactive

**Q.** Which Potency does the source give for `CCCCCCCCCCOC(=O)Cn1c(COc2ccc(Cl)cc2)[n+](C)c2ccccc21` here?
**A.** 8.91 µM (active)

**Q.** For `C=CCn1c(N)c(C(=O)NCc2cccnc2)sc1=S`, which Potency is on record?
**A.** inactive

**Q.** With `CCCn1c(N2CCN(Cc3cccc(C)c3)CC2)nc2c1c(=O)[nH]c(=O)n2C` as the compound, how does the Potency read?
**A.** inactive

**Q.** With `COc1cc(C2C(C#N)=C(N)Oc3c2ccc2ccccc32)ccc1OCC(=O)Nc1cccc(C)c1` (stereo not given) as the compound, how does the Potency read?
**A.** inactive

**Q.** For `CCOc1cccc(NC(=O)/C(C#N)=C\c2cn(CC(=O)O)c3ccccc23)c1`, which Potency is on record?
**A.** inactive

**Q.** For `Clc1ccc2c(N/N=C/c3ccc(Br)cc3)ccnc2c1`, which Potency is on record?
**A.** 7.94 µM (active)

**Q.** For `Cc1ccc(C(=O)CSc2nnc(CNc3nc(-c4ccccc4)cs3)n2C)cc1`, which Potency is on record?
**A.** inactive

**Q.** For `Cc1nc2ccccc2c2oc(C(=O)NCCN3CCN(C)CC3)cc12`, which Potency is on record?
**A.** inactive

**Q.** Which Potency does the source give for `O=C(c1ccco1)N1CCN(C(c2cccs2)c2sc3ncnn3c2O)CC1` (stereo not given) here?
**A.** inactive

**Q.** Which Potency does the source give for `Cc1ccc(/C(N)=N/OC(=O)Oc2ccccc2)cc1` here?
**A.** inactive

**Q.** For `Cc1ccc(NC(=O)Cn2nc(C)c3ccccc3c2=O)cc1F`, which Potency is on record?
**A.** inactive

**Q.** With `O=C(CCNc1cccc(Cl)c1)c1ccco1` as the compound, how does the Potency read?
**A.** inactive

**Q.** With `Cc1cc2c(c(=O)n1CC1CCCO1)C(c1ccco1)C(C#N)=C(N)O2` (stereo not given) as the compound, how does the Potency read?
**A.** inactive

**Q.** With `NS(=O)(=O)c1ccc(N=Nc2c(O)c(C(=O)O)cc3ccccc23)cc1` as the compound, how does the Potency read?
**A.** 11.2 µM (active)

**Q.** For `Cc1ccc(-c2c(C)n([O-])c3c([n+]2=O)CCC3)o1`, which Potency is on record?
**A.** inactive

**Q.** With `C=CC[C@H](CC(=O)N[C@H](CO)Cc1ccccc1)C(=O)N[C@@H](COC(=O)[C@@H](CC=C)CC(=O)OC(C)(C)C)Cc1c[nH]c2ccccc12` as the compound, how does the Potency read?
**A.** inactive

**Q.** Which Potency does the source give for `Cc1cc(NS(=O)(=O)c2ccc(Nc3nc(-c4ccc(C)c(C)c4)cs3)cc2)no1` here?
**A.** inactive

**Q.** With `COc1ccc(-n2c(=S)[nH]c3cc(C(=O)NCc4ccc(F)cc4)ccc3c2=O)c(OC)c1` as the compound, how does the Potency read?
**A.** inactive

**Q.** For `CCOC(=O)C(=O)Nc1nc(-c2ccc3c(c2)CCN3C(=O)C2CC2)c(C)s1`, which Potency is on record?
**A.** inactive

**Q.** For `CCCCCCCCCCCCCCCC[N+](C)(C)CCN(Cc1ccc(OC)cc1)c1ncccn1`, which Potency is on record?
**A.** 10 µM (active)

**Q.** For `Cn1c(SCc2nc3ccccc3s2)nnc1-c1cccs1`, which Potency is on record?
**A.** inactive

**Q.** With `O=C(CCn1c(=O)c2ccccc2n(Cc2ccccc2)c1=O)NCc1ccc2c(c1)OCO2` as the compound, how does the Potency read?
**A.** inactive

**Q.** With `O=C(CCS(=O)(=O)c1ccc(Br)s1)NC1CCCC1` as the compound, how does the Potency read?
**A.** inactive

**Q.** With `COc1ccc(Cl)cc1C(=O)Nc1cccc(-c2ccc3nncn3n2)c1` as the compound, how does the Potency read?
**A.** 10 µM (active)

**Q.** With `CSCC[C@H](NC(=O)C1CCN(S(=O)(=O)c2ccc(C)cc2)CC1)C(=O)NCc1ccco1` as the compound, how does the Potency read?
**A.** inactive

**Q.** For `O=C(C1CCCN(S(=O)(=O)c2cccc3cccnc23)C1)N1CCN(c2ccccc2F)CC1` (stereo not given), which Potency is on record?
**A.** inactive

**Q.** Which Potency does the source give for `COc1ccc(CC(NC(C)=O)C(=O)NC2CCN(c3nc(C)cc(C)c3C#N)CC2)c(OC)c1` (stereo not given) here?
**A.** inactive

**Q.** Which Potency does the source give for `CC(C)CCn1c(CN2CCN(C(=O)c3ccco3)CC2)nc2c1c(=O)n(C)c(=O)n2C` here?
**A.** inactive

**Q.** Which Potency does the source give for `CCOC(=O)c1c(-c2ccc(C)o2)csc1NC(=O)COC(=O)c1ccc(NC(N)=O)cc1` here?
**A.** inactive

**Q.** For `Cc1ccc(N=C2NC(=O)/C(=C/C=C/c3ccco3)S2)cc1C`, which Potency is on record?
**A.** 8.91 µM (active)

**Q.** For `CC(C)(C)OC(=O)C[C@H]1C/C=C\C[C@H](CC(=O)N(CCO)Cc2ccccc2)C(=O)NC[C@H](c2ccccc2)OC1=O`, which Potency is on record?
**A.** inactive

**Q.** With `O=C(O)CCn1c(C2CCCCC2)nc2ccccc21` as the compound, how does the Potency read?
**A.** inactive

**Q.** For `O=C(Cc1ccc(S(=O)(=O)N2CCOCC2)s1)Nc1nc2c(s1)CCCC2`, which Potency is on record?
**A.** 10 µM (active)

**Q.** With `Nc1ccc2nc(-c3ccc(N)c(Cl)c3)[nH]c2c1` as the compound, how does the Potency read?
**A.** inactive

**Q.** With `Cc1ccc(-c2ccc(CCC(=O)O)n2NC(=O)c2cccs2)cc1` as the compound, how does the Potency read?
**A.** inactive

**Q.** Which Potency does the source give for `CCCCCCCCCCOC(=O)Cn1c(COc2ccc(C)cc2)[n+](C)c2ccccc21` here?
**A.** 5.62 µM (active)

**Q.** With `COc1cccc(/C=N/n2c(SC)nnc2-c2ccccc2)c1O` as the compound, how does the Potency read?
**A.** inactive

**Q.** Which Potency does the source give for `COc1ccccc1-c1nnc(SCC(=O)Nc2nc(-c3ccccc3)cs2)n1C` here?
**A.** inactive

**Q.** For `CC[n+]1c(/C=C/N(C)c2ccccc2)n(-c2ccccc2)c2ccc(-c3nc4ccccc4s3)cc21`, which Potency is on record?
**A.** 10 µM (active)

**Q.** For `O=C(CCSCc1ccc(Cl)cc1)NCCc1ccccc1`, which Potency is on record?
**A.** inactive

**Q.** Which Potency does the source give for `COc1cccc(OC)c1-c1nn2c(-c3cc(-c4ccccc4)n[nH]3)nnc2s1` here?
**A.** 5.62 µM (active)

**Q.** For `CCC(C)c1ccc(O)c(N)c1` (stereo not given), which Potency is on record?
**A.** inactive

**Q.** With `CC1CC(C)CN(C(=O)CSc2nnc(-c3ccc(Cl)cc3)o2)C1` (stereo not given) as the compound, how does the Potency read?
**A.** inactive

**Q.** For `Cc1cc(NC(=O)CN2C(=O)NC3(CCCCC3C)C2=O)no1` (stereo not given), which Potency is on record?
**A.** inactive

**Q.** For `O=C1OC[C@@H]2CCCN2C(=O)[C@@H](CC(=O)N(CCO)Cc2ccccc2)C/C=C\C[C@@H]1Cc1ccc(F)cc1`, which Potency is on record?
**A.** inactive

**Q.** Which Potency does the source give for `O=C(O)/C=C/c1ccc(S(=O)(=O)Nc2ccccc2C(=O)Nc2ccc(F)cc2)cc1` here?
**A.** inactive

**Q.** With `C=C(CCC(=O)c1ccccc1)C(=O)c1ccccc1` as the compound, how does the Potency read?
**A.** inactive

**Q.** For `O=[N+]([O-])c1ccc(Sc2nnnn2-c2ccccc2)c(Cl)c1`, which Potency is on record?
**A.** inactive

**Q.** For `COc1ccc2nc(C)cc(SCC(=O)N/N=C/c3c(OC)ccc4ccccc34)c2c1`, which Potency is on record?
**A.** inactive

**Q.** For `CCOC(=O)c1ccc(NC(=O)C2=C(C)Nc3nc(CCCO)nn3C2c2cccc(C)c2)cc1` (stereo not given), which Potency is on record?
**A.** inactive

**Q.** For `O=C(NC1CCCCC1)C(c1ccco1)N(Cc1ccco1)C(=O)c1ccco1` (stereo not given), which Potency is on record?
**A.** inactive

**Q.** With `CC1=NN(c2ccc(C(=O)O)cc2)C(=O)/C1=C\c1ccc(OC(=O)c2cccs2)cc1` as the compound, how does the Potency read?
**A.** 3.55 µM (active)

From PubChem BioAssay AID493169 (National Center for Advancing Translational Sciences (NCATS), 2011)
